A selection: hits, their analogues and other compounds. The true share with any hit is near 2.2%.
FUS yeast rescue: qHTS for Suppressors of FUS Proteinopathy: Primary screen using FUS-linked yeast assay; S. cerevisiae FUS-expressing, growth rescue, OD600, 24 h; Potency, µM (titrated, usually from 76.6 µM), actives largely listed as activators; hit rate 0.24% among 390,000; also: nearly all actives have a fitted effect of over 55% in size
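Yeast expressing FUS under galactose induction, OD 0.005 in 2% galactose medium; compounds in a dilution series, 24 h at 30C. Growth rescue by absorbance at 600 nm; CP55940 positive control, DMSO negative.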
aSyn rescue: qHTS of alpha-syn Inhibitors | Yeast expressing alpha-synuclein, growth rescue, BacTiter-Glo, 24 h | Potency, µM (doses to about 46.1 µM), actives largely listed as activators | hit rate 0.14% among 370,000; also: nearly all actives have a fitted effect of over 65% in size
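Galactose-induced alpha-syn yeast (OD600=0.02, raffinose-pregrown) + pinned cpd, 24 hr, 30 deg C; growth by BacTiter-Glo luminescence. Growth restoration scores as activation.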
TDP43 rescue: qHTS of TDP-43 Inhibitors | TDP-43 expressing yeast growth rescue, BacTiter-Glo, 24 h | Potency, µM (top dose mostly 46.1 µM), most hits filed as activators | hit rate 1.8% among 410,000; also: nearly all actives have a fitted effect of over 50% in size
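Growth rescue of TDP-43-toxic yeast measured as ATP luminescence (BacTiter-Glo). Cells grown to mid-log in raffinose, induced in galactose at OD600=0.02, exposed to compound 24 hr at 30 deg C.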
Mito fusion act: qHTS Assay for Small Molecule Inhibitors of Mitochondrial Division or Activators of Mitochondrial Fusion | S. cerevisiae fusion-defective mutant growth rescue, CellTiterGlo 48 h | Potency, µM (top dose mostly 46.1 µM), hits mostly activators | hit rate 0.23% among 320,000; also: nearly all actives have a fitted effect of over 45% in size
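Growth-rescue viability read-out: after 48 h at the non-permissive 37C in glycerol/ethanol YPEG, yeast mitochondrial fusion mutants are measured by CellTiterGlo luminescence; compounds (23 nl pinned per well) restoring growth score as division inhibitors or fusion activators.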
Abeta yeast res: qHTS for compounds that reverse cellular toxicity of Amyloid beta (A-beta) peptide in yeast: Primary Screen; Potency, µM (top dose mostly 46.1 µM), usual class: activators; yeast expressing A-beta42, growth rescue, OD600, 48 h; response scale: 0% DMSO, 100% iron-clioquinol control; hit rate 0.063% among 410,000; also: nearly all actives have a fitted effect of over 55% in size
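Yeast A-beta toxicity model in growth medium with pinned compounds, 48 h at 30 C; growth read as absorbance at 600 nm. Normalized to FeCl3/clioquinol equimolar mix (positive) and DMSO (negative).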
A number is an active result; n = inactive; u = inconclusive; x = no result given; ! = not active in a repeat. Calls follow the shape of the dose curve; as a rule, active = well fitted curve in the direction sought with a large enough effect; inconclusive = small, poorly fitted or top-dose-only effect, or another doubt; inactive = no such curve, though single readings can be large; an effect the other way counts as inactive or inconclusive.

SMILES	FUS yeast rescue	aSyn rescue	TDP43 rescue	Mito fusion act	Abeta yeast res
CC(=O)N1CCc2cc(CNS(=O)(=O)c3ccc(C(C)(C)C)cc3)ccc21	u	x	n	x	n
CCOC(=O)c1c(N)sc2c(O)c(Br)ccc12	n	n	11µM	n	n
CCCn1c2ccccc2c2nnc(SCC(=O)OCC)nc21	n	n	n	n	n
O=C(CSc1cccc[n+]1[O-])c1cc(Cl)ccc1Cl	n	n	11µM	n	u
N#Cc1nc(COc2ccc(Cl)cc2)oc1NCc1ccc2c(c1)OCO2	n	n	n	n	n
Cc1cc(Br)c2nc(-c3ccccc3)c(Cc3cccc(Cl)c3)n2c1	u	n	11.2µM	x	n
CN(C)c1ccc(N=Nc2ccnc3ccccc23)cc1	x	n	x	x	x
COC(=O)c1ccccc1NC(=O)CN1C(=O)COc2ccc(Cl)cc21	n	x	13µM	x	n
CCN(C(=O)COC(=O)c1ccc(O)cc1)c1cccc2ccccc12	n	n	u	x	7.94µM
O=c1c2ccccc2nnn1CSc1ccc2c(c1)OCCO2	n	u	11µM	n	n
Fc1ccc(C2=CC(c3ccc(F)cc3)n3c(nc4ccccc43)N2)cc1 (stereo unspecified)	n	x	22µM	x	n
CN(C)CCSc1nnc2sc3ccccc3n12	n	n	n	n	n
Cc1ccc(-c2nc3ccc(Cl)cn3c2Cc2ccccc2C(F)(F)F)cc1	u	n	22µM	x	n
O=C(c1cnccn1)N1CCc2c([nH]c3ccccc23)C1c1cccc(Cl)c1 (stereo unspecified)	u	u	17.8µM	u	n
Cc1cc(C)c2c(c1)c(C)cc1nnc(SCC(=O)c3ccccc3)n12	n	x	n	x	n
COc1ccc(/C=C/c2cnc3ccccc3n2)cc1OC	x	n	x	x	x
O=C(/C=C/c1cn(-c2ccccc2)nc1-c1cccc(Cl)c1)N1CCN(c2ccccn2)CC1	u	n	14.1µM	n	n
COc1ccc(Nc2cnn(-c3nc4ccccc4s3)c(=O)c2Cl)cc1	x	n	8.9µM	n	n
O=C1CSc2ccc(C(=O)N3CCCC(C(=O)N4CCOCC4)C3)cc2N1 (stereo unspecified)	n	x	x	x	x
COc1ccccc1-n1c(=O)n(C)c2c(C(N)=O)nc(-c3cc(OC)c(OC)c(OC)c3)nc21	n	n	n	x	n
CC(C)Oc1ccc(CNC(=O)Cn2ncn3nc(-c4cccs4)cc3c2=O)cc1	n	x	n	x	n
CC(C)c1ccc(NC(=O)C2C3C=CC(CC3)C2C(=O)O)cc1 (stereo unspecified)	n	n	13µM	x	n
COc1ccc(NC(=O)C2CCCN2S(=O)(=O)c2cccc3cccnc23)c(OC)c1 (stereo unspecified)	n	n	2.5µM	n	n
Cc1ccc(-c2nnc(SC(C)C(=O)NCc3ccco3)n2C)cc1 (stereo unspecified)	x	n	x	x	x
COC(=O)CN1C(=O)C(C)(C)c2cc(S(=O)(=O)NCc3ccc(Cl)cc3)ccc21	n	x	n	x	n
SMILES	FUS yeast rescue	aSyn rescue	TDP43 rescue	Mito fusion act	Abeta yeast res
Cc1cc(C)c(S(=O)(=O)N2CCN(C(=O)c3ccc4c(c3)OCO4)CC2)c(C)c1	n	n	15.8µM	n	n
COc1ccc(C(=O)N2c3ccccc3C=CC2C#N)cc1 (stereo unspecified)	n	n	n	n	n
COc1ccc(CC(=O)NCc2nc3cccnc3n2Cc2ccc(C)cc2)cc1OC	n	x	u	x	n
COc1c(S(=O)(=O)N2CCN(C(=O)c3ccco3)CC2)ccc(Cl)c1Cl	n	n	13µM	n	n
CCC(C)Sc1nc2c(c(=O)n1C)SC(C)C2 (stereo unspecified)	n	n	18µM	n	n
CCOC(=O)c1c(N)sc2c(NC(C)=O)cccc12	n	n	n	n	n
Cc1nn2c(COc3ccc(NC(=O)c4ccccc4Cl)cc3)nnc2c2ccccc12	22.4µM	u	n	n	n
Cc1cc(C(=O)N2CCc3c([nH]c4ccccc34)C2c2cccc(Cl)c2)nn1C (stereo unspecified)	n	n	n	5.01µM	n
COc1cc2c(cc1OC)CN(C(=O)Cc1c(F)cccc1Cl)CC2	n	n	16µM	u	n
COc1cc2c(cc1OC)CN(C(=O)Nc1ccccc1Cl)CC2	n	n	11µM	n	n
O=C(Cn1nc2c(cc1=O)CCCC2)NCc1ccccc1	n	x	n	x	n
CC1CCN(C(=O)CSc2ccc(-c3ccccc3)nn2)CC1	n	n	17.8µM	n	n
Cc1ccc(NC(=O)C(=O)NCC(c2cccnc2)N2CCN(C)CC2)cc1C (stereo unspecified)	n	x	n	x	n
O=C(NCCc1csc(-c2ccc(C(F)(F)F)cc2)n1)c1cccs1	u	n	22µM	n	n
Brc1ccc(CSc2ccc3nnc(-c4ccccn4)n3n2)cc1	n	n	u	n	n
O=C(COc1ccc(-c2ccccc2)cc1)Nc1cccnc1	n	n	22µM	u	n
CCOC(=O)CSc1nc2cc3c(cc2c(=O)n1CCCC(=O)NCc1ccc2c(c1)OCO2)OCO3	n	x	n	x	n
C=CCC[C@@H](Cc1ccc(F)cc1)C(=O)OC[C@H]1CCCN1C(=O)[C@@H](CC=C)CC(=O)N[C@H](CO)Cc1ccccc1	u	n	n	x	n
CCOc1ccc(C(=O)c2cn(CC(=O)Nc3ccc(C)c(C)c3)c3ccc(OCC)cc3c2=O)cc1	n	x	n	x	n
C=CCNc1nc(Cl)nc(Nc2ccc(OC)cc2)n1	n	n	n	n	n
Cc1ccccc1-c1ccc(CN2C(C(C)C)C(=O)N(Cc3cn(CCC4OCCO4)nn3)CCS2(=O)=O)cc1 (stereo unspecified)	10µM	u	u	x	n
CCn1c(COc2cccc(C)c2)nnc1SCC(=O)Nc1cccc(C(=O)O)c1	n	n	n	n	n
CC1(C(=O)Nc2cccc3c2CCCC3)CCN1C(=O)c1cccc(F)c1 (stereo unspecified)	n	n	28µM	x	n
COc1cccc(C(NC(C)=O)c2nc(-c3ccc(C)c(C)c3)cs2)c1 (stereo unspecified)	n	18µM	n	x	n
CCOC(=O)N1CCN(C(=O)c2nn(C)c3c2CSc2ccccc2-3)CC1	n	n	35µM	n	n
SMILES	FUS yeast rescue	aSyn rescue	TDP43 rescue	Mito fusion act	Abeta yeast res
Nc1[nH]ncc1N=Nc1ccc(Cl)cc1	n	n	18µM	n	n
Cn1c(=O)c2c(-c3ccccc3Br)n(C(C)(C)C)cc2n(C)c1=O	n	x	n	x	n
Cc1ccc(C(=O)NC(C#N)=C(Cl)Cl)cc1	n	n	11.2µM	n	n
COc1ccc(Cn2c(=S)[nH]c3ccccc32)cc1	n	n	n	n	11.2µM
CC(C)Cc1cc(C(=O)N2CCN(c3ccc(F)cc3)CC2)no1	n	n	22µM	n	n
CCCn1c(=O)c2sccc2n2c(CCCC(=O)NCCOC)nnc12	n	x	n	x	n
O=C(Nc1ccccc1C(F)(F)F)c1noc2c1CCCCC2	n	x	u	x	n

Compound activity from PubChem.
